Compound activity: PubChem BioAssay, National Center for Advancing Translational Sciences (NCATS)
A selection: hits, their analogues and other compounds. The true share with any hit is near 4.2%.
VDR inh = Inhibitors of the vitamin D receptor (VDR): qHTS; Vitamin D3 receptor (Homo sapiens), P11473; VDR-SRC2-3 peptide fluorescence polarization, 2 h; 400,000 compounds, 0.93% hits; AID 504847, 2011; Potency, µM, without a hit: max response, negative = inhibition, usual class: inhibitors
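FP read-out; VDR + SRC2-3 coactivator peptide; 23 nl compound by pintool; 2 h RT incubation; reagents held at 4 deg C, protected from light.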
Sfp inh = qHTS Assay for Inhibitors of Bacillus subtilis Sfp phosphopantetheinyl transferase (PPTase); Biochemical Sfp PPTase activity, qHTS; 4'-phosphopantetheinyl transferase ffp (Bacillus subtilis), Q9F4F7; AID 1490, 2009; Potency, µM, for inactives: largest response in the series, negative = inhibition, actives largely listed as inhibitors; 310,000 compounds, 3.5% hits;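 also: the enzyme is Sfp with the accession as filed and its product quenches rhodamine fluorescence; 0% = enzyme reaction without inhibitor and -100% = no enzyme wells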
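Fluorescence-quenching assay with 15 nM Sfp, 5 uM rhodamine-CoA and 12.5 uM BHQ-2-labelled ybbR peptide in pH 7.6 Hepes/MgCl2 buffer. Enzyme was pre-incubated with compound for 15 min at room temperature. Rate was taken from the 30-min fluorescence change (525/598 nm).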
PLK1 PBD inh = qHTS for Inhibitors of PLK1-PDB (polo-like kinase 1 - polo-box domain): Primary Screen | Plk1 PBD binding of FITC phosphopeptide, fluorescence polarization | Potency, µM, inactives show max response, negative = inhibition, usual class: inhibitors | 360,000 compounds, 2.8% hits; also: series mostly up to about 57 µM; nearly all actives have a fitted effect of over 65% in size
Target sequence (P53350 whole entry, looked up, the tested form may be a part): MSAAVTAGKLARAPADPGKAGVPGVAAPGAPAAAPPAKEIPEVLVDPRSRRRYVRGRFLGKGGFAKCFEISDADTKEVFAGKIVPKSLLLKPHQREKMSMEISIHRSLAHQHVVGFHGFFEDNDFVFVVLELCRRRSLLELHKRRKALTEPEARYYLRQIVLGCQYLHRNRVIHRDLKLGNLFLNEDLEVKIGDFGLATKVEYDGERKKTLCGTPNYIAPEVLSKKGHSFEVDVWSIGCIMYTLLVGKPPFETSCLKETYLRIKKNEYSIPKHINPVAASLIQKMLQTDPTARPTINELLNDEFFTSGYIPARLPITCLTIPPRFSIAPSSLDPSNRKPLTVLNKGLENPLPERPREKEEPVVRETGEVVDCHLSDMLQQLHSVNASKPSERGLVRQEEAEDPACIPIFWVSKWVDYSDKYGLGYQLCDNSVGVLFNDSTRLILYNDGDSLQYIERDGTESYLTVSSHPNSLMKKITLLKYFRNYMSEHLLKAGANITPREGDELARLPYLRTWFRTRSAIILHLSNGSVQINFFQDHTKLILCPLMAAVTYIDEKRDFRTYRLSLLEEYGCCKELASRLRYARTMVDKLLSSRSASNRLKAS
12-LOX inh = Primary qHTS assay for inhibitors of human arachidonate 12S-lipoxygenase (ALOX12): Round 2. Polyunsaturated fatty acid lipoxygenase ALOX12 (Homo sapiens), P18054. purified 12hLO, xylenol orange hydroperoxide absorbance. Potency, µM (series often up to 108 µM), inactives show at the highest dose activity change, negative = inhibition, actives largely listed as inhibitors. 580,000 compounds, 1.1% hits. AID 1671190, 2021
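Hydroperoxide product was detected by ferrous iron/xylenol orange as the 573 to 405 nm absorbance ratio. Arachidonic acid at 40 uM (final) was turned over for 30 min at room temperature by 150 nM human 12hLO, pH 7.0 Hepes buffer, after 15 min compound preincubation.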
* marks the source's active call; other numbers are inactive results. Calls follow the shape of the dose curve; as a rule, active = well fitted curve in the direction sought with a large enough effect; inconclusive = small, poorly fitted or top-dose-only effect, or another doubt; inactive = no such curve, though single readings can be large; an effect the other way counts as inactive or inconclusive. Unless noted, % is scaled to controls: 0 for no effect and ±100 for the full control effect; potency is read from the fitted curve at half-maximal effect.

`COc1ccc(C)cc1Nc1n[n+](-c2ccccc2)c(-c2ccc(N(C)C)cc2)s1` gave VDR inh 3.5%, Sfp inh 20µM*, PLK1 PBD inh 4.5% and 12-LOX inh inconclusive.
`CC(=O)Nc1cc(-c2ccccc2N(C)C)cn2c(-c3cccc(C(F)(F)F)c3)cnc12` gave PLK1 PBD inh -8.1% and 12-LOX inh 8.91µM*.
For CCc1ocnc1C(=O)N1CC[C@@](O)(C2CCOCC2)[C@H](C)C1 the results were 12-LOX inh 15.5%.
Screening S=c1[nH]nc(COc2ccc3ccccc3c2)o1 returned VDR inh -10.8%, Sfp inh 0.4%, PLK1 PBD inh inconclusive and 12-LOX inh 39.8µM*.
`[N-]=C=C1C(=S)NC(=O)[C@H]([n+]2ccccc2)[C@H]1c1ccc(Cl)cc1` gave VDR inh 44.7µM*, Sfp inh -10.2%, PLK1 PBD inh 26.7µM* and 12-LOX inh 10µM*.
For COc1cccc(C(=O)NCCNc2nc3cc(C)cc(C)c3cc2C#N)c1 the results were PLK1 PBD inh 2.4% and 12-LOX inh -5.5%.
`Cc1nnc(SCC(=O)N/N=C/c2cn(-c3ccccc3)nc2-c2ccccc2)n1-c1ccccc1` gave VDR inh 0.9%, Sfp inh 9.7%, PLK1 PBD inh -27.0% and 12-LOX inh -1.6%.
For COc1ccc(OCc2cc(C(=O)O)c(C)o2)cc1 the results were Sfp inh 18.7%.
C=C(c1cccc2ccccc12)P(=O)(O)O was read as VDR inh 13.1%, Sfp inh 0.7%, PLK1 PBD inh -3.7% and 12-LOX inh 12.6µM*.
`CC(C)(C)c1nnc(NC(=O)c2ccc3c(c2)OCO3)s1` gave VDR inh 79.4µM*, Sfp inh 22.4µM*, PLK1 PBD inh 5.97µM* and 12-LOX inh inconclusive.
For O=C(COC(=O)Cc1ccsc1)Nc1cccc(Cl)c1 the results were VDR inh 0.7%, PLK1 PBD inh 3.1% and 12-LOX inh -24.8%.
For COc1ccccc1CNC(=O)C(C)Sc1ccc(C)cc1 (stereo not given) the results were VDR inh -24.0%, Sfp inh 29.3%, PLK1 PBD inh 21.2µM* and 12-LOX inh inconclusive.
`O=C(/C=C/c1ccc(O)cc1)c1ccccc1` gave VDR inh -14.7%, Sfp inh -5.5%, PLK1 PBD inh -0.4% and 12-LOX inh 0.7%.
For CC(=O)C1=C(C)NC(SCc2ccc(C#N)cc2)=C(C#N)C1c1ccco1 (stereo not given) the results were VDR inh -10.0%, Sfp inh inconclusive, PLK1 PBD inh -20.1% and 12-LOX inh -9.5%.
O=C(CSc1n[nH]c(-c2ccco2)n1)Nc1ccccc1F was read as VDR inh -14.9%, Sfp inh 4.4%, PLK1 PBD inh -4.9% and 12-LOX inh inconclusive.
`Cc1cccnc1NC(=O)CCc1nnc2ccc(NCc3ccco3)nn12` gave VDR inh 6.9%, Sfp inh -2.7%, PLK1 PBD inh -8.6% and 12-LOX inh 22.9%.
For Cc1cc(O)c2c(c1O)C(=O)c1c(O)cc(C)c(O)c1C2=O the results were VDR inh inconclusive and Sfp inh -5.0%.
`O=[N+]([O-])c1cccc(C=Nc2cccc3ccccc23)c1O` gave VDR inh -3.9%, Sfp inh 2.7%, PLK1 PBD inh -9.2% and 12-LOX inh 20.7%.
`N#CC1=C(N)C(C#N)(C#N)C(c2ccc[nH]2)C2CCCC=C12` (stereo not given) gave VDR inh -32.2%, Sfp inh 56.2µM*, PLK1 PBD inh -12.7% and 12-LOX inh -29.7%.
For CSc1cccc(NC(=S)NN/C(=N/S(=O)(=O)c2ccccc2)N2CCCC2)c1 the results were 12-LOX inh 44.7µM*.
Screening COCCn1nnnc1C(c1cc2cccc(C)c2[nH]c1=O)N1CCN(c2ccccc2F)CC1 (stereo not given) returned VDR inh 5.6%, Sfp inh 14.1µM*, PLK1 PBD inh -27.9% and 12-LOX inh inconclusive.
